Hit rate of the full screen: of about 310,000 compounds, about 18,000 (5.8%) were called active. About 22% were inconclusive and are not listed. This excerpt belongs to a sample that is enriched for actives. Values without a mark were called inactive. The call rests on the fitted dose curve; in most records, active means well fitted inhibition curve with a large enough effect; inconclusive means small, poorly fitted or top-dose-only effect, or another doubt; inactive means no such curve, though single readings can be large or run the other way.
Assay: Primary qHTS for delayed death inhibitors of the malarial parasite plastid, 48 hour incubation
Conditions: P. falciparum luciferase growth in erythrocytes; series mostly up to 28.7 µM; activity change, negative = inhibition: at the top concentration
Excerpt: The goal of this screen is to discover new antimalarial compounds that act by inhibiting the development of the apicoplast in the malarial parasite Plasmodium falciparum. The biochemical processes that make this organelle essential for erythrocytic stage parasites are not well understood. However, antibiotics such as azithromycin and tetracycline, which target the apicoplast translational machinery, have a potent antimalarial effect.
We have developed a cell-based assay that measures parasite growth based on the expression of an integrated copy of a firefly luciferase reporter. To detect small molecules that cause this "delayed death" phenotype, erythrocytes infected with the luciferase-expressing parasites were incubated with compounds for either one or two generations, corresponding to 48 and 96 hours, respectively. Compounds that inhibit parasite growth in the second generation, but not the first, should be enriched in antimalarials that target the apicoplast. Growth inhibition is detected by a decrease in luciferase activity.
Assay Provider: David Fidock and Eric Ekland, Columbia University
Keywords: NIH Roadmap, MLPCN, MLI, MLSMR, qHTS, NCGC, qHTS, malaria, luciferase, viability
Four microliters of culture medium (RPMI 1640 with 0.5% w/v Albumax (GIBCO), 24 mM sodium bicarbonate and 10 ug/mL gentamycin) were dispensed by a Multi-drop Combi into white solid 1536-well plates (Grenier) and 23 nL compound was added by a pin tool. Four microliters of infected erythrocytes (2% hematocrit, 0.1% parasitemia final concentration) in culture medium were dispensed and the plates incubated for 48 hours at 37 C in 5% CO2. Two microliters of luciferase detection reagent was added and luminescence was detected by a ViewLux (PerkinElmer) reader.
On the % scale 0 is the no-effect control and ±100 the full control effect; potency means the concentration at half of the fitted maximal effect.

Compound	activity change, negative = inhibition	Potency
Cc1cc(OC(=O)c2ccc(OC(C)C)cc2)c([N+](=O)[O-])c(=O)[nH]1	-10.1%	–
CCCc1cc(=O)oc2c(C)c(O)c(CN3CCCCC3)cc12	–	1.65 µM (active)
CN(C)CCNC(=O)c1[nH]nc2c1CCc1ccccc1-2	44.2%	–
Cc1cccc(NC(=O)C2CCN(C(=O)NC3CCCCC3)CC2)c1	-5.57%	–
Cc1ccc(-c2cc(C(=O)Nc3nn[nH]n3)c3ccccc3n2)c(C)c1	-32%	–
Cc1ccc(S(=O)(=O)N2CCOCC2)cc1C(=O)NCc1ccc(F)cc1	-22.9%	–
O=C(NCc1ccc(Cl)cc1)C1CCN(S(=O)(=O)c2cccs2)CC1	9.93%	–
Brc1ccccc1/C=N/Nc1nc2ccccc2o1	122%	–
O=C(Nc1ccc(Sc2ccc(Br)cc2)cc1)c1ccco1	–	2.33 µM (active)
CC(=O)NS(=O)(=O)c1ccc2c(c1)Cc1cc(S(=O)(=O)NC(C)=O)ccc1-2	20.5%	–
N#CC1(NC(=O)COC(=O)CCN=C2NS(=O)(=O)c3ccccc32)CCCCC1	0.444%	–
Cc1oc(-c2ccccc2F)nc1CS(=O)CC(=O)NCCN1CCCCC1C (stereo not drawn)	-20.8%	–
CCC(C)n1c(-c2cc(OC)c(OC)c(OC)c2)nc2nc3ccccc3nc21 (stereo not drawn)	–	13.1 µM (active)
Cc1ccc(C)c(N2CCN(C(=O)Cn3ncn4cccc4c3=O)CC2)c1	31.9%	–
COCCOC(=O)c1[nH]c2c(c1C)C(=O)CC(c1ccc(OC)cc1)C2 (stereo not drawn)	10.8%	–
Cc1cc(Br)ccc1NC(=O)CN(C)C(=O)CN1C(=O)NC2(CCCC2)C1=O	5.04%	–
Oc1ccc(/C=N/Nc2ccc(C(F)(F)F)cn2)cc1O	25.2%	–
COc1ccc(/C=C/C(=O)c2ccc(OC)cc2O)cc1	34.8%	–
CCOc1ccc(NC(=S)N2CCC(N(C)CC3CCCO3)CC2)cc1 (stereo not drawn)	15%	–
COc1ccc(C(=O)NC2CC2)cc1OC1CCN(Cc2cnn(C)c2)CC1	3.24%	–
Cc1cccc(C(=O)Nc2ccc(Oc3cnccn3)cc2)c1	51.8%	–
COc1cccc(CNC(=O)COc2cc(O)c3c(c2)OC(C)(C)CC3=O)c1	19.9%	–
COc1ccc(C(=O)NCc2ccc(C)cc2)cc1S(=O)(=O)N1CCCC1	-27.2%	–
Cc1ccc(OCCC(=O)OCC(=O)N2c3ccccc3NC(=O)C2(C)C)cc1	-0.565%	–
c1ccc(C(c2ccccc2)N2CCN(Cc3nnnn3C3CCCCC3)CC2)cc1	–	8.28 µM (active)
Cc1ccc(C)c(OCc2cc(C(=O)N3CCN(c4cnccn4)CC3)no2)c1	-12.7%	–
O=C1COc2ccc(S(=O)(=O)NCCc3ccc(Cl)cc3)cc2N1	-15.4%	–

Compound	activity change, negative = inhibition	Potency
O=C(CN1C(=O)CC(c2ccccc2)=Nc2ccccc21)NC1CCCCC1	–	9.28 µM (active)
CCOc1ccc(N(CC(=O)NCc2ccc(OC)cc2)S(=O)(=O)c2c(C)noc2C)cc1	-15.5%	–
COc1ccccc1NC(=O)Nc1nnc(Cc2ccc(F)cc2)s1	-1.81%	–
Clc1ncn(CCOc2ccccc2)c1Cl	8.95%	–
Cc1cc(C)cc(NC(=O)COc2coc(CN3CCN(c4ccccc4)CC3)cc2=O)c1	–	13.1 µM (active)
COc1ccc(-c2n[nH]c(C)c2-c2ccc(OC)c(OC)c2)c(O)c1	–	13.1 µM (active)
CCN(CC)S(=O)(=O)c1ccc(N2CCOCC2)c(NC(=O)C(C)Oc2ccc(F)cc2)c1 (stereo not drawn)	–	4.65 µM (active)
COc1cc(COCC(O)CN2CCN(Cc3ccc4c(c3)OCO4)CC2)cc(OC)c1OC (stereo not drawn)	0%	–
CCCCn1c(SCC(=O)N2CCC(C(=O)OCC)CC2)nc2cc(S(N)(=O)=O)ccc21	–	13.1 µM (active)
CCOc1ccc(CCNC(=O)CCc2nnc3ccc(N4CCCC4)nn23)cc1OCC	-17.1%	–
COc1ccc(/C=N/NC(=O)C2CC2)c(OC)c1OC	22.7%	–
CC(C)NS(=O)(=O)c1ccc(OCC(=O)NC2CCCCCC2)cc1	11.5%	–
CC(C)C(=O)NCC(c1cccs1)S(=O)(=O)c1ccc(F)cc1 (stereo not drawn)	4.58%	–
Cc1ccc(NS(=O)(=O)c2ccc(N/N=C/c3ccccc3OCC(=O)O)c([N+](=O)[O-])c2)c(C)c1	–	11.7 µM (active)
Cc1ccc(CC2CC(=O)N(c3cc(C)ccc3C)C2=O)cc1 (stereo not drawn)	4.56%	–
CCCn1nc(C(=O)Nc2ccc3nc(C)sc3c2)c2ccccc2c1=O	0.708%	–
COc1ccc(CNC(=O)c2ccc3oc(C(C)C)nc3c2)cc1	74.2%	–
COc1ccc(NC(=O)CCC(=O)Nc2cc(OC)c(NC(=O)c3ccco3)cc2OC)c(OC)c1	-16%	–
CC1CCN(C(=O)c2ccccc2NC(=O)Cc2ccccc2)CC1	18%	–
CC(C)c1nc2cc(C(=O)NC(C)c3cnn(C)c3)ccc2o1 (stereo not drawn)	18.1%	–
COc1cc2ccccc2cc1C(=O)Nc1ccncc1	35.6%	–
Cc1c(CCOC(=O)CC23CC4CC(CC(C)(C4)C2)C3)sc[n+]1Cc1ccc([N+](=O)[O-])cc1	–	2.62 µM (active)
COC(=O)c1ccc2ccccc2c1OC1OC(CO)C(O)C(O)C1NC(C)=O (stereo not drawn)	4.79%	–
Cc1cc(NC(=O)CSc2nc3cc(Cl)ccc3c(=O)n2Cc2ccco2)no1	13%	–
COc1ccccc1OCCNC(=O)CCNC(=O)c1ccccc1Cl	2.48%	–
COc1ccccc1CC(=O)NCCc1c[nH]c2ccccc12	-28%	–

— PubChem BioAssay AID504832 (National Center for Advancing Translational Sciences (NCATS), 2011)
